Screens: PubChem, The Scripps Research Institute Molecular Screening Center
GPR151 activ – activators of human GPR151, primary screen, cell-based, PathHunter beta-arrestin, luminescence | activation, % at 11.2 µM | hit rate 1% among 650,000 | AID 1508602, 2020 | PathHunter beta-arrestin GPR151 cells | G-protein coupled receptor 151 (Homo sapiens), Q8TDV0; in the data active = activation above about 4.9%
FBW7 activator – FBW7 E3 ligase activators, primary screen, biochemical, AlphaScreen, human; F-box/WD repeat-containing protein 7 (Homo sapiens), Q969H0; AlphaScreen FBW7–phospho-cyclin E peptide binding, activator screen; normalized activity (activation), % at 26.1 µM; hit rate 0.13% among 650,000; in the data active = normalized activity above about 1.9%;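 also: purified mutant Fbw7 with reduced substrate affinity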
Target sequence (Q969H0 whole entry, looked up): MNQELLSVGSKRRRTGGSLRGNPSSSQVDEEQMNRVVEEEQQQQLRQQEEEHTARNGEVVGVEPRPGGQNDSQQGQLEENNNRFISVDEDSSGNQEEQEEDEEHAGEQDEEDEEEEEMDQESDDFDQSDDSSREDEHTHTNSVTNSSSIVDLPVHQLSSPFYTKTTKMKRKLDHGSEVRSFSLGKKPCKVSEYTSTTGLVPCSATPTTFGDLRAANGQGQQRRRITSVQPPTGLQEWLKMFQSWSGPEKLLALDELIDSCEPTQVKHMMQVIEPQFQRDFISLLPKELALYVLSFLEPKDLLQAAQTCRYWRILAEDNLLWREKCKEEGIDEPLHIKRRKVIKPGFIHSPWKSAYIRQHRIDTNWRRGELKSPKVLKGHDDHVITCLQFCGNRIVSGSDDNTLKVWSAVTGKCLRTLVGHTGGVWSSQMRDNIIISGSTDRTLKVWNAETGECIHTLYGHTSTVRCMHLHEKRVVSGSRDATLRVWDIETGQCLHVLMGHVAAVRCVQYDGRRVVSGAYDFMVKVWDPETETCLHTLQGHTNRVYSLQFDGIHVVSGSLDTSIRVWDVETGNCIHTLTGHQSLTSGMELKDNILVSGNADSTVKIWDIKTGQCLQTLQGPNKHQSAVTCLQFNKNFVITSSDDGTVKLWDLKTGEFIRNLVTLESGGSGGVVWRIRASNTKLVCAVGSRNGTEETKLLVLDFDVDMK
TEAD-YAP inh – TEAD-YAP interaction inhibition, primary screen, TEAD-YAP interaction inhibitor project, luminescence, HEK-TIYL cells. TEAD-Gal4/YAP UAS-luciferase luminescence. inhibition, % at 9.12 µM. hit rate 1.4% among 640,000; in the data active = inhibition above about 32%
MITF inh – MITF inhibitors, primary screen, biochemical, AlphaScreen, human | Microphthalmia-associated transcription factor (Homo sapiens), O75030 | AlphaScreen MITF homodimerization, bead proximity signal | inhibition, % at 2.6 µM | hit rate 0.91% among 650,000; in the data active = inhibition above about 50%
Of the large screens only hits and unclear results are named; the others gave an inactive call. Compounds with a hit are over-represented: about 3.5% of the library has one in this group of screens.

Cc1n[nH]c(C)c1CCC(=O)N/N=C\c1ccc(C(C)(C)C)cc1	none
O=C(Nc1ccc2nn(-c3ccccc3)nc2c1)C(F)(F)F	none
CC(=O)c1c(C)oc2c1cc(NS(=O)(=O)c1ccc(Br)cc1)c1ccccc12	TEAD-YAP inh 47
O=C(Nc1ccc(N2CCOCC2)cc1)c1csc(N2CCC(N3CCOCC3)CC2)n1	none
COC(=O)C(C)N(c1cc(C)cc(C)c1)S(C)(=O)=O (centres undefined)	none
Cc1cc(NC(=O)c2ccc3c(c2)OCO3)no1	none
CC1=C(C#N)C(c2cc([N+](=O)[O-])ccc2OC(F)F)C(C#N)=C(C)N1	TEAD-YAP inh 42
COc1cccc(C2=NC(C(C)C)NC(c3cc(Br)ccc3O)C2)c1 (centres undefined)	TEAD-YAP inh 35.2
COc1ccc(CCn2c(C)cc(C(=O)CCl)c2C)cc1	TEAD-YAP inh 40.3
CC(=O)N1CCc2c(sc(NC(=O)c3ccc(C)cc3)c2C#N)C1	TEAD-YAP inh 39
COc1ccc(S(=O)(=O)Nc2ccc(OC)c(OC)c2)cc1Cl	TEAD-YAP inh 37.8
COc1ccc2cc(-c3nc(-c4ccccc4)no3)c(=O)oc2c1	TEAD-YAP inh 59
COc1ccc(C(=O)Nc2sccc2C(N)=O)cc1OC	none
CCOC(=O)c1c(NC(=O)/C=C/C(=O)O)sc2c1CCCCCC2	TEAD-YAP inh 35
COc1cc(Nc2cc(Nc3nccc4ccccc34)nc(N)n2)cc(OC)c1OC	TEAD-YAP inh 77
O=S(=O)(NCc1cccs1)c1ccc(-c2ccc(S(=O)(=O)NCc3cccs3)cc2)cc1	none
COc1ccc2c(c1)c1c3n2CCN(Cc2ccccc2)C3=[N+](C)CC1	TEAD-YAP inh 42
Cc1ccc(/C=C/C(=O)c2ccc(N3CCOCC3)cc2)s1	TEAD-YAP inh 49.4
Oc1ccc(-c2csc(Nc3ccccc3)n2)cc1O	MITF inh 66
OCCCNc1ccc2ncc(-c3cccc(Cl)c3)n2n1	TEAD-YAP inh 53
COc1ccc(C(NC(C)=O)c2ccc3cccnc3c2O)cc1OC (centres undefined)	TEAD-YAP inh 83, MITF inh 66
NC1=NC(=O)/C(=C/C=C/c2ccc([N+](=O)[O-])o2)S1	TEAD-YAP inh 35, MITF inh 98
CC(C)Cc1cc(C(=O)NCc2ccc(F)cc2)no1	none
Cc1cncc2cccc(NC3CCN(C(=O)c4cccc(Br)c4)C3)c12 (centres undefined)	none
CC(C)n1cnc2c(Nc3ccc(N4CCOCC4)cc3)nc(Nc3ccc(-n4ccnc4)cc3)nc21	TEAD-YAP inh 50
O=C1NC(=O)N(Cc2ccccc2)C(=O)/C1=C/c1ccc(Br)cc1	none
COc1cc(-c2nc3cnccn3c2NC2CCCCC2)cc(OC)c1OC	TEAD-YAP inh 37.8
N#Cc1c(N)n(Cc2ccc3c(c2)OCO3)c2nc3ccccc3nc12	none
O=C(Nc1ccccc1)C1=C(c2ccccc2)S(=O)(=O)CCS1(=O)=O	TEAD-YAP inh 80.9
O=C(c1ccco1)N1CCN(CC(=O)N2CCn3c4c(c5cc(C6CCCCC6)ccc53)CCCC42)CC1 (centres undefined)	none
CS(=O)(=O)N(CC(N)=O)c1ccc(Cl)cc1Cl	none
Clc1ccccc1CN1c2ccccc2N(Cc2ccccc2Cl)C1c1ccccc1Cl	TEAD-YAP inh 81.1
Cc1cc2oc(C(=O)Nc3cccnc3)c(C)c2cc1C	none
CC(C)n1cnc2c(NCCO)nc(-c3cccc(N)c3)nc21	none
NC(=O)NC(=O)/C=C/c1ccccc1O	none
O=CN1CCN(C(=O)COc2ccc(Br)cc2)CC1	none
COc1ccc(-c2cc(=O)c3cc(O)ccc3o2)cc1	TEAD-YAP inh 43.1
CCN=c1scc(-c2ccccc2)n1/N=C/c1ccccn1	TEAD-YAP inh 55
Cc1ccc(-c2cnn3c(N4CCC[C@H]4CO)ccnc23)cc1	TEAD-YAP inh 96
Cn1c(CCNC(=O)CCc2nnc(Cc3c[nH]c4ccccc34)o2)nc2ccccc21	none
CN1CCN(c2nc(-c3ccc(C(C)(C)C)cc3)nc3ccccc23)CC1	TEAD-YAP inh 82.2
Cc1sc(NC(=O)c2ccco2)c(C(c2cccnc2)N2CCC(Cc3ccccc3)CC2)c1C (centres undefined)	TEAD-YAP inh 35
COc1ccc(C2C(C#N)=C(N)Oc3ccc4ccccc4c32)cc1OC (centres undefined)	none
CC(=O)NC(c1ccc2ccccc2c1)c1ccc2cccnc2c1O (centres undefined)	TEAD-YAP inh 80
Cc1cccc(N(NC(=O)C(=O)n2ccc3ccccc32)C(=O)CCl)c1	none
O=C(/C=C/c1ccc(Cl)cc1)Nc1ccc(CN2CCOCC2)cc1	TEAD-YAP inh 41
O=C1OC(c2cncc(Br)c2)=N/C1=C\c1coc2ccccc2c1=O	none
CN(c1cccc(Cl)c1)S(=O)(=O)c1cccc(C(=O)OCC(=O)OC(C)(C)C)c1	none
Cc1ccc(NC(=O)CN2C(=O)N/C(=C/c3cccn3-c3ccc(C(=O)O)cc3)C2=O)cc1	MITF inh 79
CCCCCOc1ccc(NC(=O)CSc2cccc3cccnc23)cc1	TEAD-YAP inh 37
COc1ccccc1CN(Cc1cc2cccc(C)c2n2nnnc12)C(=O)c1ccncc1	TEAD-YAP inh 34
Cc1[nH]c(=O)[nH]c(=O)c1CSCC(=O)OCC(=O)Nc1ccc(Br)cn1	none
COc1ccc(CC(=O)Nc2ccc(-c3cn[nH]c3)cc2N2CCN(C)CC2)cc1	none
Cc1cc(C(=O)CCl)c(C)n1-c1ccccc1F	none
CCOC(=O)COc1ccc2c(oc(=O)c3ccccc32)c1C	none
Cc1ccc(NC(=O)CN(c2ccc(Br)c(C)c2)S(C)(=O)=O)cc1	none
O=C(Nc1cccc(-c2cn3c(n2)SCC3)c1)c1ccc(Cl)nc1	none
Fc1ccc(OCCCN2CCNCC2)cc1	none
c1ccc(-c2cn3nc4c(nc3n2)CCCC4)cc1	TEAD-YAP inh 85
FC(F)(F)c1cccc(CNc2ccnc(Nc3ccc(N4CCOCC4)cc3)n2)c1	TEAD-YAP inh 64
COc1cccc(-n2c(SCC(=O)N3CCN(c4ccccc4OC)CC3)nc3n[nH]c(C)c3c2=N)c1	TEAD-YAP inh 42.7
CCN(CC)C(=O)CSc1nc2n[nH]c(C)c2c(=N)n1-c1cccc(OC)c1	TEAD-YAP inh 44
COc1ccc(O)c(/C=N/Nc2nnc(C)c(=O)[nH]2)c1	TEAD-YAP inh 72, MITF inh 79
Cc1ccnc(NC(=S)NC(=O)c2cccc(Br)c2)c1	TEAD-YAP inh 33.1
COc1cc(N2CCOCC2)ccc1Nc1cc(Nc2ccccc2NC(C)=O)c(C(F)(F)F)cn1	TEAD-YAP inh 46
Cc1nc(NCc2ccncc2)c2c(C)c(C)sc2n1	none
CCN(CC)C(=O)C1CCCN(c2nc(NCCN3CCOCC3)c3ncn(C(C)C)c3n2)C1 (centres undefined)	none
Cc1ccc(NC(=O)Nc2cc(C)ccn2)cc1	none
